Laboratory results from PubChem BioAssay AID1276 (Columbia University Molecular Screening Center, 2008).
Among all 190,000 compounds or so, about 2,000 (1.1%) were called active. The sample holds actives, similar compounds and a random draw of the others, so the mix is not that of the screen. A number with no mark means an inactive call.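 The calls were made as follows: active = activation above a set limit, based on mean plus 3 SD of controls (cut at about 140% in these data); inconclusive = one replicate above the limit, the other below; inactive = the rest.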

Test: APP 5'UTR reporter signal increase – luciferase, SH-SY5Y cells, primary screen (AID 1276)
Settings: SH-SY5Y APP 5'UTR luciferase reporter, luminescence; at 2 µM; hits give high values; zero percent = DMSO vehicle wells

| SMILES | activation |
| --- | --- |
| Cc1cccc(NC(=O)Nc2ccc3c(c2)OCO3)n1 | 137% (active) |
| COc1cc(SC)ccc1C(=O)Nc1cc(C)ccn1 | 220% (active) |
| Cc1cc(=O)oc(C)c1C(=O)N1CCCCC1 | -5.29% |
| O=C(CSc1ccccc1)Nc1ccc(NC(=O)c2ccco2)cc1 | 6.16% |
| Cc1ccc(C(=O)N2CCN(S(=O)(=O)N3CCOCC3)CC2)cc1 | 0.65% |
| CC1Cc2ccccc2N1C(=O)CSc1nnc(C2CC2)n1C (stereo not drawn) | 23.3% |
| CCN(CC)CCNC(=O)c1ccc(NS(=O)(=O)c2ccc3c(c2)OCCO3)cc1 | 12.6% |
| O=C(/C=C/c1ccc(OCc2c(F)cccc2Cl)cc1)N1CCOCC1 | 12.2% |
| COc1ccc(-n2ncc3c(N4CCCc5ccccc54)ncnc32)cc1 | 48.9% |
| COc1ccc(Nc2nc(-c3ccccc3)cs2)cc1 | 148% (active) |
| O=C(NNS(=O)(=O)c1ccc(F)cc1)c1cnccn1 | 3.72% |
| Cc1cc(Cl)ccc1OCc1nc(-c2ccncc2)no1 | 95.7% |
| O=C(NCCOc1ccccc1Cl)C(=O)Nc1ccccc1 | 0.2% |
| Cc1cccc(C(=O)c2cccc(C)c2)c1 | 7.97% |
| CCOc1ccc2nc(NCCNS(=O)(=O)c3ccccc3)c(C#N)cc2c1 | 6.65% |
| CC(=O)Nc1ccc(S(=O)(=O)N2CCN(c3ccc([N+](=O)[O-])c(NCCN4CCOCC4)c3)CC2)cc1 | -6.4% |
| CC(=O)Nc1cccc(-c2csc(Nc3cccc(C)n3)n2)c1 | 177% (active) |
| CC[n+]1c(C)n(-c2ccccc2)c2ccc(NC(C)=O)cc21 | 19.1% |
| Cc1cc(C)n(-c2ccc(C(=O)O)cc2[N+](=O)[O-])n1 | -4.56% |
| COc1ccc(C2=NOC3(CC(=O)N(c4ccc(C)cc4)C3=O)C2)cc1 (stereo not drawn) | -3.01% |
| Cc1nonc1NC(=O)CSc1nc2ccccc2cc1C#N | 15.1% |
| Cc1cccc(-n2c(O)c(C=Nc3ccccc3N)c(=O)[nH]c2=O)c1 | 148% (active) |
| CCOc1cccc(-n2nnnc2-c2ccc(OC)cc2)c1 | -65.8% |
| COc1cc(/C=N/NC(=O)c2cc(C)n(-c3ccc(F)cc3)c2C)cc(OC)c1O | 0.41% |
| O=[N+]([O-])c1cc(Br)c(O)c(/C=N/Nc2nc3ccccc3s2)c1 | 12.5% |
| O=C(Nc1nc(-c2cccnc2)cs1)c1ccccc1F | 61.5% |
| O=C(Nc1ccc2c(c1)OCCO2)c1ccc(Cl)c(S(=O)(=O)N2CCCCC2)c1 | 30.1% |

| SMILES | activation |
| --- | --- |
| O=C(Nc1ccc(N2CCN(C(=O)C3CC3)CC2)cc1)c1cccs1 | -0.31% |
| Cc1noc(C)c1/C=N/Nc1ccc2ccccc2n1 | 169% (active) |
| Cc1cc(C)nc(N/N=C/c2c(C)oc3ccccc23)n1 | 22.1% |
| CC(C)C(=O)OCC(=O)Nc1ccc2c(c1)CCC2 | 5.67% |
| COc1ccc(Sc2nc(-c3ccccc3)ncc2OC)cc1 | -14% |
| Brc1ccc(C2CC(c3ccccc3)=Nc3ccccc3N2)cc1 (stereo not drawn) | 176% (active) |
| CCN1CCC(=NNC(=O)c2ccc(C)c([N+](=O)[O-])c2)CC1 | -0.15% |
| CC(=O)NCCc1nc2cc(NC(=O)c3ccccc3)ccc2n1C | 55.4% |
| CCc1ccc(-c2nnn(Cc3nc4ccccc4s3)n2)cc1 | 0.38% |
| CCCCOc1ccc(-c2nnc(-c3ccco3)o2)cc1 | 136% (active) |
| OCCNc1nc2ccccc2[nH]1 | 16.1% |
| CCOCCCN(C(=O)Cn1nnc(-c2ccc(OC)c(OC)c2)n1)C(CC)C(=O)NC1CCCC1 (stereo not drawn) | 7.01% |
| O=[N+]([O-])c1ccc2[nH]c3c(c2c1)CCCC3O (stereo not drawn) | -8.34% |
| Cc1ccc(NC(=O)Nc2ccc3oc(C)nc3c2)cc1 | 145% (active) |
| NC1=NC(=O)C(Cc2cccc(Cl)c2)S1 (stereo not drawn) | 11.8% |
| CCc1nnc(NC(=O)CSc2nc(SC)ns2)s1 | 542% (active) |
| COc1ccccc1-c1cc(C(=O)N2CCCCC2)no1 | 113% |
| CN1CCNC(=O)C1CC(=O)NCCC1=CCCCC1 (stereo not drawn) | 9.01% |
| Cc1ccc2nc(-c3ccc(NC(=O)CN(C)S(=O)(=O)c4ccccc4)cc3)sc2c1 | 190% (active) |
| O=C(O)c1ccc2c(c1)C(=O)N(NC(=O)c1ccc(O)cc1)C2=O | -2.99% |
| Cc1cc(C)c(NC(=O)c2oc3ccccc3c2COc2ccccc2)c(C)c1 | -0.13% |
| CSCC[C@H](NC(=O)NC1CCCC1)C(=O)O | -20.9% |
| CCCCCN(C(=O)NC(=O)Nc1cccc(C)c1C)S(C)(=O)=O | 12.9% |
| Cc1nc2ccccc2nc(=O)c1NNc1ccc([N+](=O)[O-])cc1 | -4.38% |
| COc1ccc(N2C(=O)CC(Sc3n[nH]c(-c4ccc(C)cc4)n3)C2=O)cc1 (stereo not drawn) | 14.7% |
| O=C(O)/C=C/c1cn(-c2ccccc2)nc1-c1cccs1 | -9.09% |
